G9a inh – qHTS Assay for Inhibitors of Histone Lysine Methyltransferase G9a; Histone-lysine N-methyltransferase EHMT2 (Homo sapiens), Q96KQ7; G9a H3K9 monomethylation, AlphaScreen, 2 h; Potency, µM (highest dose often 102 µM), most hits filed as inhibitors; 8.8% of 350,000 active; AID 504332, 2011; note: nearly all actives have a fitted effect of over 75% in size
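G9a (20 nM) preincubated 15 min RT with compounds, then 500 nM biotinylated H3K9 peptide and 20 uM SAM added; 2 h RT reaction. Monomethyl-H3K9 product detected by AlphaScreen with anti-H3K9me1 antibody, streptavidin donor and anti-rabbit IgG acceptor beads.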
HP1b chromo inh – HTS for Inhibitors of HP1-beta Chromodomain Interactions with Methylated Histone Tails | Chromobox protein homolog 1 (Homo sapiens), P83916 | AlphaScreen HP1-beta / biotin-H3K9me3 peptide binding | Potency, µM (doses to about 114 µM), usual class: inhibitors | 0.56% of 390,000 active | AID 540317, 2011; note: nearly all actives have a fitted effect of over 70% in size
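AlphaScreen: HP1-beta (50 nM) preformed 30 min with biotin-H3(1-18)K9me3 peptide (50 nM) in PBS pH 7.4, 0.01% Tween-20. Compound added for 30 min at RT, then streptavidin donor/nickel chelate acceptor beads (10 ug/mL) for 30 min.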
L3MBTL1 inh – qHTS Assay for the Inhibitors of L3MBTL1; AlphaScreen L3MBTL1–H3K9me1 peptide binding; Potency, µM (series often up to 57.1 µM), hits mostly inhibitors; AID 485360, 2010; 0.66% of 230,000 active; note: nearly all actives have a fitted effect of over 60% in size
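L3MBTL1 (50 nM) pre-complexed 30 min with biotinylated H3(1-15)K9me1 peptide (75 nM), then compounds added for 30 min at room temperature; AlphaScreen streptavidin donor/nickel chelate acceptor beads (10 ug/mL final) read after 30 min dark incubation.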
GLS inh – qHTS for Inhibitors of Glutaminase (GLS). Glutaminase kidney isoform, mitochondrial (Homo sapiens), O94925. GLS enzymatic activity, qHTS titration. Potency, µM (highest dose often 45.5 µM), most hits filed as inhibitors. 0.21% of 410,000 active. AID 624170, 2012
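Enzyme dispensed in phosphate buffer (45 mM, pH 8.2, 0.02% Tween-20), compounds pinned in, then 1 mM L-glutamine solution and the glutamate oxidase–HRP–Amplex Red mix added; fluorescence read immediately and again after 30 min at room temperature.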
JMJD2A Tudor – qHTS Assay for Inhibitors of JMJD2A-Tudor Domain | Potency, µM (highest dose often 114 µM), usual class: inhibitors | Lysine-specific demethylase 4A (Homo sapiens), O75164 | 4.4% of 390,000 active | AlphaScreen JMJD2A-Tudor / H3K4me3 peptide binding; note: nearly all actives have a fitted effect of over 50% in size
Target sequence (O75164 whole entry, looked up, the tested form may be a part): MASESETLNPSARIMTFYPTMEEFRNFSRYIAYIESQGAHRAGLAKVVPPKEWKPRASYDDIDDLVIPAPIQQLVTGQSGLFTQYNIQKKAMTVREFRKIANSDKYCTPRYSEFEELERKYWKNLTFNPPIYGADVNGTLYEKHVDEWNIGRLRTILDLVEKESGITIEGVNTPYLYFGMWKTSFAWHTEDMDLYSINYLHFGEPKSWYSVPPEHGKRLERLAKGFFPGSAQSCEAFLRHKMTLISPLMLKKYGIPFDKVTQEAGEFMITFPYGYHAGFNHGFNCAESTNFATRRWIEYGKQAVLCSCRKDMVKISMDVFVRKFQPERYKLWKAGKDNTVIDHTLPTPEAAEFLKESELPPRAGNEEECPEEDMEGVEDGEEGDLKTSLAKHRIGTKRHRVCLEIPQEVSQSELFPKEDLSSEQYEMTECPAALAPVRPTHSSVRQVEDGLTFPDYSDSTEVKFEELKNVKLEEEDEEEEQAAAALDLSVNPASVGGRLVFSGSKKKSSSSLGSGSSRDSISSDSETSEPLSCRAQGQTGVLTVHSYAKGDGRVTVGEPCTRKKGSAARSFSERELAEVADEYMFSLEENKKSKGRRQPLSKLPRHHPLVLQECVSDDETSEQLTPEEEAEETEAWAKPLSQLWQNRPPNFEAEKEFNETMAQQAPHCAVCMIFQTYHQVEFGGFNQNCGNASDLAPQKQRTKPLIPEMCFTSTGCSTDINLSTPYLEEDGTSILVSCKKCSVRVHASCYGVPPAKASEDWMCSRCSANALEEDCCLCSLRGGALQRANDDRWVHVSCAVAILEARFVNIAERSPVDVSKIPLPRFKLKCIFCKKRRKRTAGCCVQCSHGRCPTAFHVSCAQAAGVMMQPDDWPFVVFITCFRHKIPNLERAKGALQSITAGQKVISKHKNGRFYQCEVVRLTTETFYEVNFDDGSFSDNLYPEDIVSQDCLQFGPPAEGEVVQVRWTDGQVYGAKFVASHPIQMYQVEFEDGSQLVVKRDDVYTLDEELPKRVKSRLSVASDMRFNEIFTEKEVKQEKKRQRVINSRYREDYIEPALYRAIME
BAZ2B block – qHTS Assay for Inhibitors of BAZ2B. 4.4% of 360,000 active. Potency, µM (doses to about 114 µM), usual class: inhibitors. AlphaScreen BAZ2B-H3K14Ac peptide displacement. AID 504333, 2011; note: nearly all actives have a fitted effect of over 60% in size
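Compounds, titrated to a top concentration of 110 uM, were incubated 30 min at room temperature with preformed BAZ2B/acetyl-K14 H3 peptide complex (50 nM each). Proximity signal was measured by AlphaScreen after 20 min with beads.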
Numbers stand for hits; . = inactive; ? = inconclusive; / = not tested or not shown; [ ] = another dose, or the depositor's remark. Rows were chosen to be rich in hits. Some 10% of all compounds tested hit in one or more screens of this group. Calls come from the whole dose curve; as a rule, active = well fitted curve in the direction sought with a large enough effect; inconclusive = small, poorly fitted or top-dose-only effect, or another doubt; inactive = no such curve, though single readings can be large; an effect the other way counts as inactive or inconclusive.

SMILES	G9a inh	HP1b chromo inh	L3MBTL1 inh	GLS inh	JMJD2A Tudor	BAZ2B block
Cc1ccc(-c2c(C(=O)N3CCN(c4cc(Cl)ccc4C)CC3)oc(=O)c3ccccc23)cc1	.	.	/	.	.	/
FC(F)(F)c1ccccc1-c1ccc2ncnc(NC3CC3)c2c1	.[0.501 µM]	/	/	/	/	/
COc1ccc(NC(=O)CN2CCN(c3ccc(F)cc3)CC2)cc1	.	.	/	.	25µM	.
c1ccc(N2CCN(C3CC4CCC3C4)CC2)cc1 (stereo not given)	79µM	.	/	.	.	.
CCN(CC)CCCn1c(=S)[nH]c2cc(OC)c(OC)cc2c1=O	?	.	/	.	?	.
COc1ccc(C2CC(=O)C(CS(=O)(=O)c3ccccc3)C(=O)C2)cc1 (stereo not given)	.	.	/	.	.[11.4 µM]	.
CN(C)c1ncnc2ccc(-c3cccc(NS(C)(=O)=O)c3)cc12	.[0.501 µM]	/	/	/	/	/
O=C(Nc1nc2n(n1)C(c1ccccc1)C=C(c1ccc(Cl)cc1)N2)c1ccco1 (stereo not given)	?	.	/	.	?	79.4µM
CC1OC(OCC2OC(Oc3c(-c4ccc(O)cc4)oc4cc(O)cc(O)c4c3=O)C(O)C(O)C2O)C(O)C(O)C1O (stereo not given)	/	.	14µM	?	?	?
COc1ccc(N2CCN(C(=O)c3ccc4c(c3)CCN4S(=O)(=O)c3ccccc3)CC2)cc1	28µM	.	/	.	?	20µM
COc1ccc(S(=O)(=O)Nc2cc(S(=O)(=O)c3ccccc3)c(O)c(C)c2C)cc1	.	.	/	.	.	.
Cc1[nH]c2c(C)cccc2c1CCNS(=O)(=O)c1cccc([N+](=O)[O-])c1	?	?	.	.	?	50µM
COc1ccc(N=Nc2ccc(N)nc2N)cc1	28µM	?	.	.	40µM	40µM
Cc1cccn2c(=O)c3cc(C(=O)NCCN4CCOCC4)c(=N)n(CCCN4CCOCC4)c3nc12	50µM	?	/	.	.	.
COC(CNC(=O)C1CCN(S(=O)(=O)c2ccc3nc4c(c(C(=O)O)c3c2)CC(C)CC4)CC1)OC (stereo not given)	31.6µM	.	/	.	.	?
CCN1CCN(c2ccc(S(=O)(=O)N3CCOCC3)cc2NC(=O)/C=C/c2ccc(C)cc2)CC1	.[0.501 µM]	.	.	.	.	.
CC(C)Cn1c(/C=N/Nc2nc3ccccc3[nH]2)nc2ccccc21	.	.	?	.	.	?
O=S(=O)(Nc1cc2nc3ccccc3nc2n1Cc1ccccc1)c1ccc(Cl)cc1	.	.	4µM	.	.	.
O=C(Cc1ccc(-c2ccccc2)cc1)NCCS(=O)(=O)N1CCN(c2ccccc2F)CC1	.	.	/	.	.	.
CCN(CC)c1ccc(N=Nc2ncn[nH]2)cc1	1µM	.	.	.	?	/
O=C(COc1ccc([N+](=O)[O-])cc1)N1CCC(c2nc3ccccc3s2)CC1	?	.	/	.	.	.
COC(=O)N1CCC2(CCCN(c3ncccn3)C2)CC1	.[12.7 µM]	/	/	/	/	/
O=S(=O)(Cc1ccccc1)N1CCN(Cc2c(F)cccc2Cl)CC1	35µM	.	.	.	.	.
CCC(CC)C(=O)Nc1ccc(OCc2cc(=O)n3ccc(C)cc3n2)cc1	.	.	/	.	.	.
CCN(Cc1ccncc1)C(=O)c1cc(COc2ccc(F)cc2Cl)on1	/	.	/	.	.	.
SMILES	G9a inh	HP1b chromo inh	L3MBTL1 inh	GLS inh	JMJD2A Tudor	BAZ2B block
COc1ccc(N2CCN(C(=O)CN3CCN(c4nc(-c5ccc(F)cc5)cs4)CC3)CC2)cc1	?	?	.	.	32µM	20µM
COCCn1c(=O)c(-c2ccc(F)cc2)nc2cnc(OCc3ccccc3)nc21	.[12.7 µM]	/	/	/	/	/
CC[n+]1c(-c2ccccc2)csc1Nc1c(C)n(C)n(-c2ccccc2)c1=O	?	.	.	.	.	?
COc1ccc(N2CCN(C(CNS(=O)(=O)c3ccccc3)c3ccccc3)CC2)cc1 (stereo not given)	14.1µM	?	/	.	15.8µM	25.1µM
C=CCc1cc(OC)ccc1OCCN(C)Cc1ccccc1	13µM	?	.	.	25µM	50µM
Cc1ccc(NC2CCCN(C(=O)c3nonc3C)C2)cc1C (stereo not given)	/	/	/	.	/	/
COc1ccc(N2C(=O)CSC2c2cccs2)cc1 (stereo not given)	50µM	.	.	.	.	.
Cc1ccc(Cl)c(OCCCCN(C)Cc2ccccc2)c1	10µM	.	.	.	2.8µM	.
Cc1n[nH]c(=S)n1/N=C/c1ccccc1OCc1ccc(Cl)cc1	?	.	.	.	50µM	.
CCOC(=O)c1nc(Nc2ccc(Nc3ccccc3)cc2)c2ccccc2n1	?	?	/	.	28µM	16µM
CCC(=O)c1ccc(OCC(=O)O)c(OC)c1	79µM	.	.	.	.	.
O=C(CSc1nnc(-c2ccco2)o1)NCCc1ccccc1	.[12.7 µM]	.	.	.	.	.
C[C@@H]1Cc2c(O)c(O)cc(O)c2C(=O)O1	.	?	/	.	56.2µM	?
CC(C)Oc1ccc(CNC(=O)CCCn2c(=O)c3cccn3c3cccnc32)cc1	.	.	/	.	.	?
Cc1ccc(C)c(CN2C(=O)c3ccccc3S(=O)(=O)c3ccc(C(=O)N4CCN(c5ccccn5)CC4)cc32)c1	?	.	/	.	.	?
COc1ncc2nc(CCc3ccccc3)c(=O)n(Cc3cccs3)c2n1	.[12.7 µM]	/	/	/	/	/
CC(C)CC(O)(CC(C)C)C(=O)NNc1ccccc1	?	.	.	.	.	.
CCO[C@@H](Cc1ccc(OCCc2ccc(OS(C)(=O)=O)cc2)cc1)C(=O)O	/	/	/	.	/	/
CC[n+]1c(-c2ccc(C)cc2)csc1Nc1c(C)n(C)n(-c2ccccc2)c1=O	8.91µM	?	.	.	?	?
O=C(c1ccco1)N1CCN(C(=O)c2ccco2)CC1	/	/	/	.	/	/
CCN1CCN(S(=O)(=O)c2ccc(Cl)c(C(=O)N(C)C(c3ccccc3)c3ccccc3)c2)CC1	8.9µM	.	.	.	.	.
O=C(c1ccccc1)c1ccc2ccccc2c1	/	.	/	?	.	/
COC(=O)Cn1c2ccccc2c2nc(=O)cc(C)n21	.	.	/	.	.	.
CC1(C)CC(=O)C2=C(C1)Nc1cc3c(cc1C2c1ccc2c(c1)OCO2)OCO3 (stereo not given)	39.8µM	.	/	.	?	?
Cc1sc2ccccc2[n+]1CC(=O)c1ccccc1	10µM	.	.	.	?	?
COc1cc(C=C2C(=O)OC(c3ccccc3)OC2=O)cc(Br)c1O (stereo not given)	?	.	/	.	.	.

Screening data from PubChem.
